Results from PubChem BioAssay AID951 (NMMLSC, 2007).
Hit rate of the full screen: of about 190,000 compounds, about 140 (0.074%) were called active. The sample holds actives, similar compounds and a random draw of the others, so the mix is not that of the screen. Values without a mark were called inactive. Rule as the data show it: active = inhibition above about 40%.

biological target: Bcl-2-like protein 10 (Homo sapiens) (UniProt Q9HD36); assay: Bcl-B and Bim peptide interaction disruptors – biochemical, multiplexed, human Bcl-2 family, primary screen (AID 951); conditions: bead-based flow cytometry, Bim peptide-Bcl-B binding; at 10 µM; active compounds read high;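 also: 0% = tracer peptide without compound and 100% = reference inhibitor peptide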
Sequence (Q9HD36 whole entry, looked up): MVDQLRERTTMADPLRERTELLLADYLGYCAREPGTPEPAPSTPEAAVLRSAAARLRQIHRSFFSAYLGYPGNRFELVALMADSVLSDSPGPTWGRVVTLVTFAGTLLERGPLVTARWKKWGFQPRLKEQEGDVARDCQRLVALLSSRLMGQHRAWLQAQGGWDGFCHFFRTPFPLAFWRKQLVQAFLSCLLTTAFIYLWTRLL

Row | SMILES | inhibition
1 | CCn1cc(C(=O)NCCCN2CCCCCC2)c(=O)c2cc(S(=O)(=O)N3CCc4ccccc4C3)ccc21 | -12%
2 | O=C(CSc1nncn1-c1cccnc1)N1CCOCC1 | -6%
3 | Cc1ccccc1C(=O)OC1OC(=O)C(Cl)=C1Nc1ccccc1 (stereo unspecified) | -2%
4 | O=C(N/N=C/c1ccco1)c1ccc(NC(=O)C2CC2)cc1 | -4%
5 | CC(C)(C)C(=O)CSc1nc2ccccc2o1 | -4%
6 | CCN(CCn1cccn1)Cc1cn[nH]c1-c1ccc(OC)cc1F | -4%
7 | CC1(C)CC(N(Cc2ccccc2)C(=O)Cc2ccccc2)CCO1 (stereo unspecified) | -3%
8 | CC(C)(C)c1ccc(/C=C2\SC(=O)N=C2N)cc1 | -3%
9 | Cc1c(CN2CCCCC2)c(O)n(CCO)c(=O)c1C#N | -3%
10 | Cc1ccc(S(=O)(=O)N2CCOCC2)cc1C(=O)OC1CCCCC1=O (stereo unspecified) | -7%
11 | O=C(CSC1CC(=O)N(CCc2ccccc2)C1=O)Nc1ccc(Cl)cc1 (stereo unspecified) | -5%
12 | COc1ccc2c(c1)CC[C@@H]1[C@@H]2CC[C@]2(C)C(=O)CC[C@@H]12 | -3%
13 | CC(NC(=O)COC(=O)c1ccc2c(c1)OCO2)c1ccccc1 (stereo unspecified) | 0%
14 | COC(=O)C1CCN(C(=O)c2cc(=O)[nH]c3ccccc23)CC1 | -1%
15 | Cc1cc(C)n(-c2ccc3nncn3n2)n1 | 2%
16 | O=C(NCC1CCCO1)C1CCN(C2CCN(C(=O)C3CCCCC3)CC2)CC1 (stereo unspecified) | 0%
17 | COc1ccc(/C=C2\SC(=S)N(CC(=O)NNC(=O)c3ccncc3)C2=O)cc1 | -1%
18 | C/C(=N\NC(=O)c1cccc(N2CCCC2=O)c1)c1ccc(N)cc1 | -7%
19 | Cc1ccc2nc(Nc3ncc4c(n3)CC(C)(C)CC4=O)nc(C)c2c1 | -1%
20 | OCCNCCOc1ccc(Cl)c(Cl)c1 | -5%
21 | N=C1C(c2nc3ccccc3[nH]2)=C(O)CN1NC(=O)c1c[nH]c2ccccc12 | -2%
22 | CSCc1cc(N2CCOCC2)nc(SCc2ccc(Cl)cc2Cl)n1 | -11%

Row | SMILES | inhibition
23 | CCOc1cc(NC(=S)NCCCOC)c(OCC)cc1NC(=O)c1ccco1 | -11%
24 | CN1CCN(C(=O)CCc2ncc(C(F)(F)F)cc2Cl)CC1 | -8%
25 | CC(=O)NC(CC(=O)O)c1ccc(F)cc1 (stereo unspecified) | -4%
26 | Cc1ccc(CC2CC(=O)N(c3nc(C)cc(C)n3)C2=O)cc1 (stereo unspecified) | -1%
27 | O=C(NC1CCCCC1)C1CCCN(S(=O)(=O)c2ccc(Br)s2)C1 (stereo unspecified) | -6%
28 | CC(=O)Nc1cccc([N+](=O)[O-])c1 | -4%
29 | O=C(O)c1ccc(NS(=O)(=O)c2ccc3c(c2)C(=O)c2cc(S(=O)(=O)Nc4ccc(C(=O)O)cc4)ccc2-3)cc1 | -6%
30 | COc1ccccc1N1CCN(CC(=O)NC(=O)NCc2ccco2)CC1 | -9%
31 | CCc1nccn1S(=O)(=O)c1cccc([N+](=O)[O-])c1 | -2%
32 | CCC(C(=O)OCC(=O)Nc1c(Cl)cc(Cl)cc1Cl)c1ccccc1 (stereo unspecified) | -7%
33 | Cc1ccc(COc2ccc(C(=O)NN)cc2)cc1 | -3%
34 | CN1CCN(CCNC(=O)Nc2ccc([N+](=O)[O-])cc2)CC1 | -5%
35 | CCOC(=O)C(C)Oc1cccc2c(=O)n(CC(=O)NCCc3ccc(OC)c(OC)c3)ccc12 (stereo unspecified) | -3%
36 | O=C(CSc1nn(-c2ccc(F)cc2)c(=S)s1)NC1CCS(=O)(=O)C1 (stereo unspecified) | -1%
37 | NC(=O)c1ccccc1N=Cc1ccc2ccccc2c1 | -4%
38 | N/C(=N/O)c1cccn1Cc1ccccc1[N+](=O)[O-] | -4%
39 | CC(C)C(=O)NCc1cc(-c2ccc(Cl)cc2)no1 | 5%
40 | COc1ccc(Cl)cc1N(CC(=O)N1CCCCC1)S(C)(=O)=O | -5%
41 | CS(=O)(=O)Nc1cccc(-c2cn3ccccc3n2)c1 | -2%
42 | CC(Cc1cccs1)NC(=O)c1cccc(Cl)c1 (stereo unspecified) | -4%
43 | S=c1nc(C23CC4CC(CC(C4)C2)C3)nc2sccn12 | 2%
44 | Cn1c(-c2sccc2OCc2cccc(C(F)(F)F)c2)n[nH]c1=S | -24%

Row | SMILES | inhibition
45 | CCOC(=O)c1oc2c(CN3CCN(CCO)CC3)c(O)c(CC)cc2c(=O)c1-c1nc2ccccc2s1 | 0%
46 | Cc1ccc(C)c(NC(=O)CSc2nc3c(oc4ccccc43)c(=O)n2-c2ccccc2)c1 | -6%
47 | CC(C)(C)c1nnc(N/N=C/c2ccc(O)cc2)n(N)c1=O | -7%
48 | COc1cc(C(=O)N[C@@H](C)C(=O)NCc2ccco2)cc(OC)c1OC | 1%
49 | CCOc1ccc(NC(=O)CSc2nc3ccccc3c(=O)n2Cc2cccs2)cc1 | -7%
50 | CCCn1nc(C(=O)Nc2ccc3nc(C)sc3c2)c2ccccc2c1=O | -7%
51 | CN(C)c1ccc(/C=N/N(Cc2ccccc2)c2ccccc2)cc1 | -3%
52 | CC1CCCC(NC(=O)COC(=O)[C@@H]2CC(O)CN2S(=O)(=O)c2ccc3c(c2)OCCO3)C1C (stereo partly specified) | -1%
53 | CCN(CC)S(=O)(=O)c1ccc(N2CCCC2)c(NS(=O)(=O)c2cccs2)c1 | -5%
54 | CCN(CC)P(=O)(Nc1ccc(SC(F)F)cc1)c1ccc(N(C)C)cc1NC(=O)c1ccco1 (stereo unspecified) | 1%
55 | CCSC1=NCCN1C(=O)c1ccc(S(=O)(=O)N(CC)CC)cc1 | -5%
56 | CCOc1cc(N2CCOCC2)c(OCC)cc1NC(=O)c1cc(C)nc2ccccc12 | -6%
57 | O=C(CNC(c1ccccc1)c1ccccc1)Nc1ccc(F)cc1 | -8%
58 | N#CCSc1nn(-c2ccc(F)cc2)c(=S)s1 | -7%
59 | CCOC(=O)N/N=C/c1cccnc1 | -4%
60 | COc1ccc(-n2cc(CNC3CCOCC3)c(-c3cccc(F)c3)n2)cc1 | -5%
61 | COC(=O)c1ccc(C(NC(=O)OCc2ccccc2)/C(C)=C/[C@@H](C)C(=O)NCc2ccc(OC)c(OC)c2)cc1 (stereo partly specified) | -7%
62 | CCNC(=O)COC(=O)CCNC(=O)c1cccc(C)c1 | -4%
63 | Clc1ccc(CSc2nnc(/C=C/c3ccccc3)o2)c(Cl)c1 | -9%
64 | C=CCn1c(CCNC(=O)c2ccccc2F)nnc1SCC(=O)Nc1ccc(OC)cc1 | 0%
65 | NS(=O)(=O)c1ccc(NC(=S)Nc2ccc(Br)c(Cl)c2)cc1 | -9%
66 | O=C(O)/C=C/c1ccc(S(=O)(=O)N2CCCCCC2)cc1 | 0%

Row | SMILES | inhibition
67 | CN(Cc1ccccn1)Cc1nc(-c2ccc(Cl)cc2)no1 | -6%
68 | CC(C)NC(=O)/C(C#N)=C\c1ccc(N(C)C)c(Br)c1 | -2%
69 | Cc1ccc(C(C)NC(=O)Cn2nc(C)c([N+](=O)[O-])c2C)cc1 (stereo unspecified) | -3%
70 | CN(C)c1ccc(C(=S)N2CCN(C(=S)Nc3ccc(Cl)cc3)CC2)cc1 | -6%
71 | O=C(CC1NCCc2ccccc21)Nc1cccc(Cl)c1 (stereo unspecified) | -1%
72 | CSCc1cc(N(C)C)nc(SCc2ccc(Cl)cc2Cl)n1 | 69% (active)
73 | O=[N+]([O-])c1ccc(N/N=C2/CCCCC2c2ccccn2)c([N+](=O)[O-])c1 (stereo unspecified) | -11%
74 | O=C(CCC(=O)c1cccs1)NC1CCCCCC1 | -1%
75 | CC(O)C(NS(=O)(=O)c1ccc(Cl)cc1)C(=O)OCc1cc([N+](=O)[O-])cc2c1OCOC2 (stereo unspecified) | 0%
76 | CC(=O)NS(=O)(=O)c1ccc(NC(=O)C2C3C=CC(C3)C2C(=O)O)cc1 (stereo unspecified) | -5%
77 | Cc1nc2ccccc2n1CC(=O)N/N=C/c1cccs1 | -6%
78 | O=C(COC(=O)CNC(=O)c1ccccc1F)NCC(F)(F)F | -5%
79 | COc1ccc(C2OCC3(CO2)SC(=O)NC3=O)cc1OC (stereo unspecified) | -1%
80 | CN(C)N(C)C(=O)C(O)(c1ccccc1)c1ccccc1 | -2%
81 | O=C(COC(=O)[C@H](Cc1ccccc1)NC(=O)c1cccs1)Nc1cc(F)ccc1F | -14%
82 | Cc1cc(Cl)c(S(=O)(=O)NCCC(=O)O)cc1OCC(N)=O | -7%
83 | Cc1ccc(C(=O)N/C(=C/c2cccnc2)C(=O)O)cc1 | -7%
84 | O=C(NNC(=S)NCCCN1CCOCC1)c1ccncc1 | -2%
85 | COC(C(=O)NCc1ccccc1C)c1ccccc1 (stereo unspecified) | -11%
86 | CC(C)(C)NC(=O)COC(=O)c1cc(Cl)ccc1[N+](=O)[O-] | 0%
87 | OCC1(CCOc2ccccc2)CCN(Cc2cn[nH]c2-c2ccccc2)CC1 | -2%
88 | O=C(N/N=C/c1cc2c(cc1Br)OCO2)C1COc2ccccc2O1 (stereo unspecified) | 1%

Row | SMILES | inhibition
89 | Cc1cc(C)c2nc(-c3cccnc3)cc(C(=O)Nc3ccc(S(=O)(=O)Nc4onc(C)c4C)cc3)c2c1 | -1%
90 | COCCN(Cc1nc(-c2ccc(C(F)(F)F)cc2)no1)C(C)C | -5%
91 | COC(=O)c1sc2[nH]c(=S)n(N)c(=O)c2c1C | -22%
92 | CC(C)NC(=O)c1ccc(Cl)cc1Cl | -2%
93 | Cc1cc(Cl)c(S(=O)(=O)Nc2ccc3c(c2)OCCO3)cc1OCC(N)=O | -2%
94 | CC1=NN(C(=O)CCCc2ccccc2)C(O)(C(F)(F)F)C1 (stereo unspecified) | -2%
95 | O=C1N(c2ccc(Cl)cc2)C(c2ccc(Cl)cc2)N2CCCN12 (stereo unspecified) | -11%
96 | CCCC1NC(=S)NC(C)=C1C(C)=O (stereo unspecified) | -2%
97 | N#Cc1ccccc1NC(=O)COc1c(Br)cc(Br)c2cccnc12 | -7%
98 | COc1cc(NC(=O)c2ccc3c(c2)OCO3)ccc1NC(=O)c1cccs1 | 2%
99 | Cc1cccc(C(=O)OC(C)CN2CCN(C)CC2)c1 (stereo unspecified) | -4%
100 | COc1ccc(N(C(=O)c2ccc(C)cc2)S(=O)(=O)c2cccs2)cc1 | -6%
101 | OCCC1CN(Cc2cccn2-c2nccs2)CCN1CCc1ccccc1 (stereo unspecified) | -1%
102 | Cc1ccc2nc(-c3ccncc3)cc(C(=O)Nc3ccc(OC(F)F)cc3)c2c1 | 1%
103 | CCC(CC)C(=O)N1CCN(c2cccc(C)c2C)CC1 | 0%
104 | CC(=O)C1C(c2ccc(Cl)cc2)c2c(n[nH]c2C)CC1(C)O (stereo unspecified) | -4%
105 | O=c1c(-c2ccccc2)cnc2n1CCS2 | -2%
106 | COc1ccc(N2CCN(C(=O)CNS(=O)(=O)c3ccc(C)c(C)c3)CC2)cc1 | -2%
